Results: PubChem BioAssay (Tox21)
Inconclusive results are not listed. Calls of active or inactive are those of the source. Calls come from the whole dose curve; as a rule, active = well fitted cell-killing curve with a large enough effect in the repeat runs; inconclusive = weak or mixed curves, or effect the other way; inactive = flat fitted curve, though single readings scatter.

Experiment: qHTS RealTime-Glo MT Cell Viability Assay in HEK293 cells - 32 hour (AID 1224868); note: nearly all actives have a fitted effect of over 50% in size; for activity change, negative = cytotoxic: top concentration of the series differs between compounds
Settings: RealTime-Glo luminescence; series mostly up to 76.8 µM; activity change, negative = cytotoxic: at the top concentration
Source text: National Center for Advancing Translational Sciences [NCATS]
NIH Chemical Genomics Center [NCGC]
U.S. Environmental Protection Agency [EPA]
National Institutes of Environmental Health Sciences [NIEHS]
National Toxicology Program [NTP]
U.S. Food and Drug Administration [FDA]
Measure of cell viability is critical in the cell-base assay. Analysis of cell viability is necessary for the characterization of cell responses to cytotoxic drugs and environmental stress. A RealTime-Glo MT Cell Viability Assay to monitor cell viability in real time of continues cell culture during 40 hours of compound treatment was used to screen Tox21 10K library compounds in Hek293 cells. The RealTime-Glo MT Cell Viability Assay is a nonlytic, homogeneous, bioluminescent method to measure cell viability in real time using a simple, plate-based method. The assay involves adding NanoLuc luciferase and a cell-permeant prosubstrate to cells in culture. Viable cells reduce the proprietary prosubstrate to generate a substrate for NanoLuc luciferase. This substrate diffuses from cells into the surrounding culture medium, where it is rapidly used by the NanoLuc Enzyme to produce a luminescent signal. The signal correlates with the number of viable cells, making the assay well suited for cytotoxicity studies.
Tox21 Assay Protocol Summary:
The mixture of Hek293 cell suspension and reagents were dispensed at 600cells/6 ul/well in 1536-well tissue culture treated black solid bottom plates using a Multidrop dispenser. After the assay plates were incubated at a 37 C/5% CO2 incubator for 5 hours, 23 nL of compounds dissolved in DMSO, positive and negative controls was transferred to the assay plate by a pintool work station. The plates were incubated at 37 C for 40 hours. The luminescence intensity were measured at 0h, 8h, 16h, 24h, 32h and 40h time points using ViewLux plate reader during compound treatment.
% is set by controls: 0 for no effect and ±100 for the full control effect; potency is the fitted concentration of half-maximal effect.

Structure (SMILES)	activity change, negative = cytotoxic	Potency
C[C@@H]1C[C@H]2[C@@H]3CCC4=CC(=O)C=C[C@]4(C)[C@@]3(F)[C@@H](O)C[C@]2(C)[C@@]1(O)C(=O)CO	-12.6% (inactive)	
CO[C@H]1C=CO[C@@]2(C)Oc3c(C)c(O)c4c(O)c(c5c(c4c3C2=O)=NC2(CCN(CC(C)C)CC2)N=5)NC(=O)/C(C)=C\C=C/[C@H](C)[C@H](O)[C@@H](C)[C@@H](O)[C@@H](C)[C@H](OC(C)=O)[C@@H]1C		38.1 µM (active)
Cc1cnc(C)c(C)n1	-0.236% (inactive)	
CC1=CC(=O)CC(C)(C)C1(O)/C=C/C(C)=C\C(=O)O (stereo not given)	8.63% (inactive)	
NC(=O)N(O)[C@@H]1C=C[C@H](Oc2cccc(Oc3ccc(F)cc3)c2)C1		17.4 µM (active)
CNC(=S)NC	-17.5% (inactive)	
N#C/C(=C1/SC[C@@H](c2ccc(Cl)cc2Cl)S1)n1ccnc1	-24.9% [at 35.3 µM] (inactive)	
Cc1oncc1C(=O)Nc1ccc(C(F)(F)F)cc1		inactive
O=C(O)c1cccnc1C(=O)O	-3.01% (inactive)	
CC1C2CC(CC2C2CCCC(O)C2)C1(C)C (stereo not given)	-19.1% (inactive)	
c1cnc2c(n1)CCCC2	7.4% (inactive)	
CCCOCCOCCO	3.57% (inactive)	
COc1ccccc1N=Nc1c(S(=O)(=O)O)cc2cc(S(=O)(=O)O)cc(NC(C)=O)c2c1O	-6.7% (inactive)	
CC[C@H](NC(=O)c1cc(F)ccc1NS(=O)(=O)c1cccc2cccnc12)c1ccccc1	-7.65% (inactive)	
CCOC(=O)c1ccccc1C	-8.17% (inactive)	
Oc1cc(O)c(Cl)cc1Cl	14.5% (inactive)	
CC(=O)Nc1ccc(N)cc1	4.3% (inactive)	
Cc1cc(O)c(C(C)C)cc1Cl	2.15% [at 35.3 µM] (inactive)	
CCCOC(=O)c1ccc(N)cc1	-16.7% [at 35.3 µM] (inactive)	
CN1CCN(c2c(F)cc3c(=O)c(C(=O)O)cn4c3c2OCN4C)CC1	1.18% [at 15.8 µM] (inactive)	

Structure (SMILES)	activity change, negative = cytotoxic	Potency
CC1=C(/C=C/C(C)=C\C=C\C(C)=C\C(=O)O)C(C)(C)CCC1	-17.7% (inactive)	
COC(=O)CC(=O)C(C)(C)C	-17.8% (inactive)	
CC(=O)Oc1ccc(C(=C2CCCCC2)c2ccc(OC(C)=O)cc2)cc1	2.12% [at 35.3 µM] (inactive)	
CC1(C)C2=CCCC(C)(C)[C@]23CC[C@H]1C3	-8.56% (inactive)	
CC(CCO)CCc1ccccc1 (stereo not given)	-3.39% (inactive)	
Cc1cc(S(=O)(=O)O)ccc1N=Nc1c(O)ccc2ccccc12	-16% (inactive)	
Cc1cc(OI)c(C(C)C)cc1-c1cc(C(C)C)c(OI)cc1C	5.29% [at 35.3 µM] (inactive)	
O=C1NCCN1	-0.912% (inactive)	
CC(=O)CC(c1ccc([N+](=O)[O-])cc1)c1c(O)c2ccccc2oc1=O (stereo not given)	-3.46% [at 35.3 µM] (inactive)	
Cc1ccc(/C=N/n2c(-c3ccccc3)csc2=S)cc1	0.167% [at 35.3 µM] (inactive)	
CCCCCCCCCCCCCCC[C@H](O)[C@@H](N)CO		23.9 µM (active)
Nc1nc(Cl)nc2c1ncn2[C@@H]1O[C@H](CO)[C@@H](O)[C@@H]1F		4.77 µM (active)
CC(N)CN (stereo not given)	0.524% (inactive)	
CC(C)(CCl)c1ccccc1	6.9% (inactive)	
C=CC(C)(C)CC(=O)OC		1.38 µM (active)
CC(C)CCCCCOC(=O)CCCCC(=O)OCCCCCC(C)C	4.82% (inactive)	
CCCCCCCC/C=C\CCCCCCCC(=O)OC	5.36% (inactive)	
O=C(O)c1snc(Cl)c1Cl	11.7% (inactive)	
CCCCCCCCCCCCCCCCBr	4.73% [at 15.8 µM] (inactive)	
Cc1ccnc2ccccc12	6.47% (inactive)	
